Here are results for four compounds from the supplement of paper PMC11628255, “Interference of metal ions on the bioluminescent signal of firefly, Renilla, and NanoLuc luciferases in high-throughput screening assays” (Frontiers in Chemistry, 2024).

± gives the standard deviation of the averaged measurements.

For the test, the system named is firefly luciferase (FLuc). In words: residual bioluminescent signal relative to negative (DMSO) control; higher = less interference (more residual luciferase signal). On the procedure: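 Purified luciferase (FLuc 10 nM + 10 uM D-luciferin; NLuc 10 pM + 10 uM furimazine; RLuc 50 pM + 2 uM coelenterazine) in 384-well plates; metal salt pre-incubated with enzyme 10 min at RT, substrate added and luminescence read after 10 min. Signal normalised to plate DMSO negative control (% N_VALUE = x/mean neg *100); triplicate wells at 0.01, 1 and 5 mM salt.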

Setting [1] is: metal salt concentration 0.01 mM, HEPES conditions (100 mM HEPES, 5 mM MgSO4, 10 uM ATP, pH 7.5).
Setting [2] is: metal salt concentration 0.01 mM, screening conditions (0.5 mM Tris, 50 mM glycine, 0.5 mM EDTA, 5 mM MgSO4, 10 uM ATP, pH 7.6).
Setting [3] is: metal salt concentration 1 mM, HEPES conditions (100 mM HEPES, 5 mM MgSO4, 10 uM ATP, pH 7.5).
The mark [4] stands for this setting: metal salt concentration 1 mM, screening conditions (0.5 mM Tris, 50 mM glycine, 0.5 mM EDTA, 5 mM MgSO4, 10 uM ATP, pH 7.6).
Where [5] appears, read: metal salt concentration 5 mM, HEPES conditions (100 mM HEPES, 5 mM MgSO4, 10 uM ATP, pH 7.5).
The mark [6] stands for this setting: metal salt concentration 5 mM, screening conditions (0.5 mM Tris, 50 mM glycine, 0.5 mM EDTA, 5 mM MgSO4, 10 uM ATP, pH 7.6).

On to `O.O.O.O.O.O.O.O.O.O.O=S(=O)([O-])[O-].[Na+].[Na+]` [sodium sulfate], for which the residual bioluminescent signal under setting [1] is 81.9 ± 8.1%; the residual bioluminescent signal under setting [2] amounted to 73.4 ± 5.7%; the residual bioluminescent signal under setting [3] came to 51 ± 7.2%; the residual bioluminescent signal under setting [4] worked out at 70.4 ± 8.2%; the residual bioluminescent signal under setting [5] is 20 ± 6.1%; the residual bioluminescent signal under setting [6] stood at 51.1 ± 3.8%.

As to `O=C([O-])[O-].[K+].[K+]` [potassium carbonate], the residual bioluminescent signal is, setting by setting: under setting [1], 84.3 ± 17%; under setting [2], 81.3 ± 3%; under setting [3], 83.9 ± 16%; under setting [4], 85.8 ± 6.4%; under setting [5], 67.9 ± 15%; under setting [6], 49.2 ± 8.7%.

With `[Cl-].[Na+]` [sodium chloride], the residual bioluminescent signal under setting [1] was 102 ± 17%; the residual bioluminescent signal under setting [2] was found to be 104.5 ± 0.25%; the residual bioluminescent signal under setting [3] was 103 ± 19%; the residual bioluminescent signal under setting [4] worked out at 101 ± 5.4%; the residual bioluminescent signal under setting [5] stood at 92.4 ± 2%; the residual bioluminescent signal under setting [6] turned out to be 79.7 ± 3.2%.

Consider `O=S(=O)([O-])[O-].[Fe+2]` [iron(II) sulfate], for which the residual bioluminescent signal under setting [1] was 10.5 ± 3.6%; the residual bioluminescent signal under setting [2] was determined as 109 ± 9.9%; the residual bioluminescent signal under setting [3] came to 1.09 ± 0.23%; the residual bioluminescent signal under setting [4] amounted to 0.237 ± 0.14%; the residual bioluminescent signal under setting [5] was 1.22%; the residual bioluminescent signal under setting [6] turned out to be 0.237 ± 0.21%.
